Results filed as inconclusive are left out. Where a call stands in place of a potency, no number is given. Values without a mark were called inactive. Calls of active or inactive are those of the source. Calls follow the shape of the dose curve; as a rule, active = well fitted activation curve with a large enough effect in the repeat runs; inconclusive = weak or mixed curves; inactive = flat fitted curve, though single readings scatter.
assay: A CellTox Green Cytotoxicity Assay to monitor cytotoxicity in HepG2 cells - 16 hour (AID 1224876); conditions: CellTox Green fluorescence; series mostly up to 76.8 µM; also: nearly all actives have a fitted effect of over 45% in size
Excerpt: National Center for Advancing Translational Sciences [NCATS]
NIH Chemical Genomics Center [NCGC]
U.S. Environmental Protection Agency [EPA]
National Institutes of Environmental Health Sciences [NIEHS]
National Toxicology Program [NTP]
Cell-based models are critical for drug discovery. Determining the natural cytotoxic effects resulting from test compounds is an essential research activity. A CellTox Green Cytotoxicity Assay to monitor cytotoxicity in real time of continues cell culture during 40 hours of the compound treatment was used to screen Tox21 10K library compounds in HepG2 cells. CellTox Green Cytotoxicity Assay is a nonlytic, homogeneous, biofluorescent method to measure cytotoxicity in cell culture after experimental manipulation. The assay system uses a proprietary asymmetric cyanine dye that is excluded from viable cells but preferentially stains the dead cell's DNA. […] Viable cells produce no appreciable increases in fluorescence. Therefore, the fluorescence signal produced by the binding interaction with dead cell DNA is proportional to cytotoxicity.
The mixture of HepG2 cell suspension and reagents were dispensed at 600cells/6 ul/well in 1536-well tissue culture treated black solid bottom plates using a Multidrop dispenser. After the assay plates were incubated at a 37 C/5% CO2 incubator for 5 hours, 23 nL of compounds dissolved in DMSO, positive and negative controls was transferred to the assay plate by a pintool work station. The plates were incubated at 37 C for 40 hours. The fluorescence intensity were measured at 0h, 8h, 16h, 24h, 32h and 40h time points using ViewLux plate reader during compound treatment.
Potency is read from the fitted curve at half-maximal effect.

| SMILES | Potency | cytotoxicity increase |
| --- | --- | --- |
| Cc1cn([C@H]2C[C@H](F)[C@@H](CO)O2)c(=O)[nH]c1=O | inactive |  |
| O=NN(CCCl)C(=O)NCCCl | 4.77 µM (active) |  |
| CCC1CCC(CCC(=O)O)C1 (stereo not given) | inactive |  |
| CNc1c2c(nn1C)CCCC2 | inactive |  |
| c1ccc2sc(SSc3nc4ccccc4s3)nc2c1 |  | 2.16% [at 15.8 µM] |
| CCN(CC)C(=O)N1CCN(C)CC1 | inactive |  |
| CC(C)C1CCC(C(=O)N[C@H](Cc2ccccc2)C(=O)O)CC1 (stereo not given in full) | inactive |  |
| CCCCOCCOC(=O)c1cccnc1 | inactive |  |
| O[C@@H](CNC[C@H](O)[C@H]1CCc2cc(F)ccc2O1)[C@@H]1CCc2cc(F)ccc2O1 | 16.9 µM (active) |  |
| COC(OC)OC | inactive |  |
| CC(C)COC(=O)COc1cc(Cl)c(Cl)cc1Cl | inactive |  |
| CC(C(=O)O)c1ccc(C(=O)c2cccs2)cc1 (stereo not given) | inactive |  |
| CCCCCCCCCCCCCOC(=O)CCSCCC(=O)OCCCCCCCCCCCCC |  | -0.0072% [at 15.8 µM] |
| CCOC(=O)N1CCC(Nc2ccc(Cl)cc2N)CC1 | inactive |  |
| CCOCCC(=O)OCC | inactive |  |
| CC(=O)NNC(C)=O | inactive |  |
| NC(=O)CCCCC(N)=O | inactive |  |
| CNCc1ccc(NC(=O)c2c[nH]c3c2C(=O)CCC3)cc1 | inactive |  |
| COc1cc(OC)c2ccc(=O)oc2c1 | inactive |  |
| COc1cc(NS(=O)(=O)c2ccc(N)cc2)nc(C)n1 | inactive |  |

| SMILES | Potency | cytotoxicity increase |
| --- | --- | --- |
| Cc1ccc(N(CCO)CCO)cc1 | inactive |  |
| Nc1nc(-c2ccc([N+](=O)[O-])cc2)cs1 | inactive |  |
| CSCC[C@H](NC(=O)[C@H](Cc1c[nH]c2ccccc12)NC(=O)CCNC(=O)OC(C)(C)C)C(=O)N[C@@H](CC(=O)O)C(=O)N[C@@H](Cc1ccccc1)C(N)=O | inactive |  |
| CCCCCCCCCCCSCC(=O)O | inactive |  |
| COc1cc(NC(C)CCCN)c2ncccc2c1 (stereo not given) | inactive |  |
| CCCC(=O)OC(=O)CCC | inactive |  |
| C=C(C)c1ccccc1 | inactive |  |
| C[C@H](CS)C(=O)N1CCC[C@H]1C(=O)O | inactive |  |
| Cc1cc(CCCOc2c(C)cc(-c3noc(C(F)(F)F)n3)cc2C)on1 | inactive |  |
| CC(C)Cc1ccc(CC(=O)O)cc1 | 19 µM (active) |  |
| COC1CCC=CO1 (stereo not given) | inactive |  |
| CCCCCC | inactive |  |
| C=CCOC(=O)COCCC(C)C | inactive |  |
| CS(=O)(=O)c1ccc([C@@H](C[C@H]2CCC(=O)C2)C(=O)Nc2cnccn2)cc1Cl | inactive |  |
| COc1ccc(/C=C/C(=O)c2ccc(OC)cc2OC)cc1 | inactive |  |
| CN1CCCN(C(c2ccccc2)c2ccc(Cl)cc2)CC1 (stereo not given) | 23.9 µM (active) |  |
| O=C(c1ccccc1)c1ccc(O)cc1 | inactive |  |
| CCCCOC(=O)CCCCC(=O)OCCCC | inactive |  |
| Nc1ccc(NC(=O)c2ccc(N)cc2)cc1 | inactive |  |
| CC(C)(C)C(O)/C=C/c1ccc2c(c1)OCO2 (stereo not given) | inactive |  |

From PubChem BioAssay (Tox21)
